This passage reports Potency results from PubChem BioAssay AID504339 (National Center for Advancing Translational Sciences (NCATS), 2011).

Each structure is given as a SMILES string. The campaign covered roughly 390,000 compounds. About 17,000 (4.4%) were called active. Not shown: some 8% with an inconclusive outcome. Calls follow the shape of the dose curve; as a rule, active = well fitted inhibition curve with a large enough effect; inconclusive = small, poorly fitted or top-dose-only effect; inactive = no such curve, though single readings can be large or run the other way. The entries come from a sample that favours actives as a whole. Where a call stands in place of a potency, no number is given.
Potency is read from the fitted curve at half-maximal effect.

For this test, the target named is Lysine-specific demethylase 4A (Homo sapiens) (UniProt O75164). The test is described as follows: qHTS Assay for Inhibitors of JMJD2A-Tudor Domain. Also: nearly all actives have a fitted effect of over 50% in size. To be noted: AlphaScreen JMJD2A-Tudor / H3K4me3 peptide binding; series mostly up to 114 µM. In general terms: Quantitative high-throughput screening tests each substance at several concentrations.
Chain of Lysine-specific demethylase 4A (Homo sapiens) (O75164 whole entry, looked up, the tested form may be a part): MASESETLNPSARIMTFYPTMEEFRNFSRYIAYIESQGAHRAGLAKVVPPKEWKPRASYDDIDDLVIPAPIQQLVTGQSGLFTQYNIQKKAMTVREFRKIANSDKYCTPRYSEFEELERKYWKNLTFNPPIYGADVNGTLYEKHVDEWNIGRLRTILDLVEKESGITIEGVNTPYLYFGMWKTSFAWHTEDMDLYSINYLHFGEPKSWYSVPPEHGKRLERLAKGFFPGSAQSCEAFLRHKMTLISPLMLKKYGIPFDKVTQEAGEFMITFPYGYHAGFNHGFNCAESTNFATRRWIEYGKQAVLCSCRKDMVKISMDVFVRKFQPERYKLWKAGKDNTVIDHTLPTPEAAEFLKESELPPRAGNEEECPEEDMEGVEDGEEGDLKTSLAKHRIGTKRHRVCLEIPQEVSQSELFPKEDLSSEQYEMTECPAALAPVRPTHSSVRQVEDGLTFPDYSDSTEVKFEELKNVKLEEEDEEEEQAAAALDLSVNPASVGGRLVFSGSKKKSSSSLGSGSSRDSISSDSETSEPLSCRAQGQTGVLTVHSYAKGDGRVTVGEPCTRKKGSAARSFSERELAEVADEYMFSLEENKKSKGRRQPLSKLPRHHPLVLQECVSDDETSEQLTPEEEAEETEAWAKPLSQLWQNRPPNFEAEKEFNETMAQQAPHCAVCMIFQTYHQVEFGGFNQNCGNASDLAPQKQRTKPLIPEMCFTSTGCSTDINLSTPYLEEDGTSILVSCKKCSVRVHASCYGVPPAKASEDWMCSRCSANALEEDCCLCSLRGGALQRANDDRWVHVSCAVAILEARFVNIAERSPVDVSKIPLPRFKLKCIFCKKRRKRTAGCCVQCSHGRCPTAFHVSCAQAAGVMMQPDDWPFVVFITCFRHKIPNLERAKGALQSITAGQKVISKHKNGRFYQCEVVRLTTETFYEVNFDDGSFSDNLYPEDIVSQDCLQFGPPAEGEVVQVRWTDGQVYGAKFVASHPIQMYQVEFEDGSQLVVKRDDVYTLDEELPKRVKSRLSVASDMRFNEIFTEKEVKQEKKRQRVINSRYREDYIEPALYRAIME
In the case of `Cc1ccc(C)c(Nc2nnc(-c3ccc(C)c(S(=O)(=O)N4CCCCC4)c3)c3ccccc23)c1`, the Potency entry is “inactive”.
To `CC(C)(C)c1ccc(/C=C/C(=O)Nc2ncccn2)cc1` belongs “inactive”.
To `COc1ccc(-c2onc(C)c2C)cc1S(=O)(=O)NCCc1ccccc1` belongs “inactive”.
To `CCOc1ccccc1CNC(=O)c1ccc(-n2c(C)cc3c2CCC(C)C3)cc1` (stereo not given) belongs “inactive”; to `COCCCn1c(SCC(=O)Nc2ccccc2)nnc1-c1ccncc1`, “inactive”.
With `COC(=O)c1sc2ncccc2c1-n1c(C)ccc1C`, the Potency result is “inactive”.
With `CCOC(=O)C1=C(CN2CCc3ccccc32)NC(=O)NC1c1cc(C)ccc1C` (stereo not given) the entry was “inactive”.
With `CC1CCCC(C)N1C(=O)CN1CCN(c2nc(-c3ccc(F)cc3)cs2)CC1` (stereo not given) the figure was 79.4 µM (active).
To `N#C/C(=C(\O)C(F)(F)F)c1nnc2n1CCCCC2` belongs “inactive”; to `Cc1cc2c(s1)c1cnn(Cc3c(F)cccc3Cl)c(=O)c1n2C`, “inactive”.
Take `COc1ccc(-n2c(-c3ccc(OC)c(OC)c3)n[nH]c2=S)cc1`: the Potency is 1.26 µM (active).
To `O=C(Nc1nnc(Cc2ccc(Cl)cc2)s1)c1cccnc1` belongs “inactive”; to `COc1ccc(NCCc2ccccn2)cc1`, 79.4 µM (active); to `Cc1nn(CC(=O)NCCc2ccccc2)c(=O)c2c1sc1ccccc12`, “inactive”.
To `CCOC(=O)c1ccc(NC(=O)c2nc[nH]c2C(=O)NCc2ccccc2)cc1` belongs “inactive”.
To `COc1cccc(C(=O)NC2=NC(c3ccc(N(C)C)cc3)CC(=O)N2)c1` (stereo not given) belongs “inactive”; to `COc1ccc(N2CCN(c3cc(C)nc4nncn34)CC2)cc1`, “inactive”.
Take `Cc1cccc(NC(=O)C2CCCN2S(=O)(=O)c2cccc3nsnc23)c1C` (stereo not given): the Potency entry is “inactive”.
Turning to `CCOc1ccc(C(=O)c2cn(Cc3ccc(F)cc3)c3ccc(F)cc3c2=O)cc1`, the Potency entry is “inactive”.
Consider `Cc1onc(-c2ccccc2Cl)c1C(=O)NCCn1ccc2ccccc21`, for which the Potency entry is “inactive”.
Take `CCOC(=O)C1CCN(C(=O)Nc2ccc(Cl)cc2)CC1`: the Potency entry is “inactive”.
In the case of `O=C(Nc1ccc(CN2CCOCC2)cc1)c1cc(Cl)ccc1Cl`, the Potency entry is “inactive”.
To `Cn1c(=O)c2c(nc(SCC(=O)Nc3ccc(F)cc3)n2Cc2ccc(Cl)cc2)n(C)c1=O` belongs “inactive”.
With `COc1ccc(N2CCN(Cc3ccc(Br)s3)CC2)cc1` the figure was 3.55 µM (active); with `Cc1ccc(Cl)cc1NC(=O)CCS(=O)(=O)c1ccc(Br)s1`, “inactive”.
In the case of `CCOC(=O)c1nnn(CC(=O)NC(=O)Nc2ccccc2F)c1C(=O)OCC`, the Potency entry is “inactive”.
With `CCOC(=O)c1cc2c(=O)n3ccccc3nc2n(CC2CCCO2)c1=NC(=O)c1ccccc1F` (stereo not given) the entry was “inactive”.
To `CC(=O)Nc1ccc(NC(=O)COc2ccc(S(=O)(=O)NC(C)c3ccccc3)cc2)cc1` (stereo not given) belongs “inactive”.
With `CCOc1ccc(-n2nc3ccc(NC(=O)c4ccc(OC)c(Cl)c4)cc3n2)cc1` the entry was “inactive”.
As for `COC1=CC(=O)OC(c2ccc(OC)cc2)C1` (stereo not given), the Potency result was “inactive”.
In the case of `Cc1ccc(NC(=O)c2ccc(CN3CC(=O)N4CCCCC4C3=O)cc2)c(Cl)c1` (stereo not given), the Potency entry is “inactive”.
As to `CC(=O)c1ccc(N2CCN(C(=O)CCc3ccccc3)CC2)cc1`, the Potency result is “inactive”.
To `Cc1cc(C)c2c(-c3ccc(F)cc3)c(C#N)c(=O)n(C)c2n1` belongs “inactive”; to `Cc1cccc(-n2cnc(C(=O)NNC(=S)Nc3ccccc3)c2)n1`, 35.5 µM (active).
To `CCn1c2c(c(=O)n3ncc(C(=O)N4CCN(c5ccccc5)CC4)c13)CN(Cc1ccc(OC)cc1)CC2` belongs “inactive”; to `COc1ccc(-c2c(C)c3ccc(O)c(CN4CCCC4)c3oc2=O)cc1OC`, “inactive”; to `O=C(O)c1n[nH]nc1-c1ccccc1`, 4.47 µM (active).
With `Cc1cc(C)c(/C=C/c2onc(C)c2S(=O)(=O)N2CCC(C(=O)Nc3ccc(Cl)cc3C)CC2)c(C)c1` the entry was “inactive”.
On to `CCOc1ccccc1NC(=O)C1CCCN(S(=O)(=O)c2cn(C)cn2)C1` (stereo not given), for which the Potency result is “inactive”.
For `O=C(N/N=C/c1cc(Cl)cc([N+](=O)[O-])c1O)C(O)(c1ccccc1)c1ccccc1`, the Potency is 50.1 µM (active).
With `CC1CCCN(c2cc3c(cc2F)c(=O)c(S(=O)(=O)c2cccc(Cl)c2)cn3Cc2ccccc2)C1` (stereo not given) the entry was “inactive”.
To `CCCCC(CC)CNCc1cccn1CCN1CCOCC1` (stereo not given) belongs 28.2 µM (active).
On to `COc1ccc(CCN=C2SCC(=O)N2Cc2ccccc2)cc1OC`, for which the Potency result was “inactive”.
As for `CN(C)c1ccc(CSc2ccccc2)cc1`, the Potency is 20 µM (active).
Turning to `Cc1ccccc1C(=O)Nc1ccc(N2CCCCCC2)cc1`, the Potency was 14.1 µM (active).
To `CCOc1ccccc1NC(=O)C1=C(C)Nc2ncnn2C1c1ccc(NC(C)=O)cc1` (stereo not given) belongs “inactive”; to `COc1ccc(-c2nc3scc(CCNS(=O)(=O)c4cc(F)ccc4OC)n3n2)cc1OC`, “inactive”; to `O=C(CN1CCCCCC1)Nc1ccc(Cl)cc1F`, “inactive”.
To `CC(C)Oc1ccc(CCc2nnc(SCC(=O)O)n2-c2ccccc2)cc1` belongs “inactive”.
To `CC(NS(=O)(=O)c1ccccc1)c1n[nH]c(=S)n1-c1ccccc1` (stereo not given) belongs 25.1 µM (active); to `Cc1ccc(CNC(=O)CSc2c(C)cnc3c2c(=O)n(C)c(=O)n3C)cc1`, “inactive”.
With `O=C1CN(Cc2ccccc2)S(=O)(=O)c2ccccc21`, the Potency was 79.4 µM (active).
With `CCN(CC)S(=O)(=O)c1ccc2c(c1)c(=O)c(C(=O)N1CCN(c3cccc(Cl)c3)CC1)cn2C` the entry was “inactive”.
To `COc1ccccc1CNC(=O)NCc1noc2ccc(C)cc12` belongs “inactive”; to `CCNC(=O)CC1C(=O)N(c2ccc(F)cc2)C(=O)N1Cc1ccc(C)cc1` (stereo not given), “inactive”; to `O=C(NCC12CC3CC(CC(C3)C1)C2)c1cc2nc(-c3ccccc3)cc(C(F)(F)F)n2n1`, “inactive”.
With `COc1ccc(-n2c(SC)nc3sc4c(c3c2=O)CCN(C(C)=O)C4)cc1` the entry was “inactive”.
Regarding `COc1ccc(S(=O)(=O)NCC(c2ccc(C)cc2)N2CCN(C)CC2)cc1OC` (stereo not given), the Potency result was “inactive”.
To `COc1cc(CN2CCC(C(N)=O)CC2)ccc1OCc1ccccc1` belongs 50.1 µM (active); to `COc1ccc(-c2cc(C(=O)N3CCN(c4ccc(F)cc4)CC3)no2)cc1`, “inactive”; to `CCOc1ccccc1NC(=O)CN1CCN(S(=O)(=O)c2ccc(Br)cc2)CC1`, “inactive”.
With `Cc1ccc(C(=O)Nc2ccccc2F)cc1S(=O)(=O)N1CCOCC1` the entry was “inactive”.
For the molecule `Cc1ccc(CSc2oc(-c3cccs3)nc2S(=O)(=O)c2ccc(C)cc2)cc1`, the Potency entry is “inactive”.
To `COc1ccc(CNc2nc(-c3ccc(Cl)cc3)nn2S(=O)(=O)c2ccc(C)cc2)cc1` belongs “inactive”.
To `CC(=O)N1c2ccccc2N(Cc2ccc([N+](=O)[O-])cc2)C(=O)C1(C)C` belongs “inactive”.
